Test results from PubChem BioAssay AID463173 (ICCB-Longwood Screening Facility, Harvard Medical School, 2010).
In all, about 52,000 compounds went through this assay and about 4,300 (8.3%) were called active. Shown is part of a subset that was picked to be rich in actives. A number with no mark means an inactive call. Rule as the data show it: active = survival mostly below about 52% (no sharp cut-off); inactive = mostly above about 56%.

tested on: DeltatarO mutant; assay: S. aureus survival, RN4220 and DeltatarO strains – OD600, teichoic acid synthesis inhibitors, primary screen (AID 463173); settings: S. aureus RN4220 wild type/DeltatarO growth, OD600, 18 h, hits give low values, screened at 18.75 µg/mL (by protocol)

Compound | survival
CCc1ccc(Cn2c(CNS(=O)(=O)c3ccc(Cl)s3)nc3cccnc32)cc1 | 66%
Cc1c(C(=O)Nc2cc(F)ccc2F)sc2nc(-c3ccc(F)cc3)cn12 | 107%
Cc1ccc(-c2nc3ccccc3[nH]2)cc1NC(=O)C(C)C | 70%
CCCCN(C)c1nc2c(S(=O)(=O)c3ccc(CC)cc3)nnn2c2ccc(Cl)cc12 | 76%
Cc1ccc(Cc2c(C)nc3nc(SCC(=O)NC4CCC(C)CC4)nn3c2C)cc1 (stereo not drawn) | 131%
CN(Cc1ccccc1)Cn1[nH]c(=O)ccc1=O | 110%
CC(Nc1ccc(-c2nc(-c3cccnc3)no2)cc1[N+](=O)[O-])c1ccccc1 (stereo not drawn) | 79%
COc1ccc(-c2noc(CC(=O)N(C)c3cc(Cl)c(OC)cc3OC)n2)cc1 | 82%
COCCNc1ccc(-c2nc(-c3ccccn3)no2)cc1[N+](=O)[O-] | 43% (active)
CC1=C(C(=O)Nc2ccccc2C)C(c2ccco2)n2ncnc2N1 (stereo not drawn) | 101%
COc1ccc(-n2ccn(CC(=O)Nc3ccc(C)cc3C)c(=O)c2=O)cc1 | 79%
COc1ccc(CC(=O)Nc2sc3c(c2C(=O)Nc2ccc(C)cc2)CCCCC3)cc1 | 131%
CC(C)(C)c1cc(CN2CCOCC2)c(C(=O)O)o1 | 92%
O=C(Nc1ccc(Br)cc1)Nc1nc2c(s1)CCCCCC2 | 83%
Cc1ccc(-c2nnc(Nc3ccc(O)cc3)c3ccccc23)cc1S(=O)(=O)NCC1CCCO1 (stereo not drawn) | 93%
Cc1cc(=O)c2c(ccc3ccccc32)[nH]1 | 91%
O=C(CCS(=O)(=O)c1nc(-c2cccs2)cc(C(F)(F)F)n1)Nc1ccc(F)c(Cl)c1 | 67%
COc1ccc(/C=C/C(=O)Nc2ccc(C)cc2)cc1 | 77%
CCN(CC)c1ccc(/C=C2/SC(=O)NC2=O)cc1 | 34% (active)
Cc1ccc(CN(Cc2ccco2)c2cnc(S(C)(=O)=O)nc2C(=O)Nc2ccccc2Br)o1 | 44%
O=C(CCSCc1cccc(Cl)c1)NCc1ccc(F)cc1Cl | 102%

Compound | survival
Cn1cc(S(=O)(=O)c2ccc(Cl)cc2)c(=O)c2cc(F)c(N3CCCC3)cc21 | 73%
CCOc1ccccc1CNC(=O)c1cnc2sc(N3CCOCC3)nn2c1=O | 67%
CCOc1ccc(-c2cccc(NS(=O)(=O)c3ccccc3C(F)(F)F)c2)nn1 | 91%
CCS(=O)(=O)N1CCc2cc(C(=O)Nc3ccc(OC)c(Cl)c3)ccc21 | 47%
CCC(=O)Nc1ccc2nc(C3CC3)n(Cc3ccc(Cl)cc3)c(=O)c2c1 | 111%
Cc1nc(N)sc1C(C)(C)C | 86%
CCCNc1c2c(nc3ccccc13)CC(C)(C)CC2=O | 66%
CCCSc1ncc(Cl)c(C(=O)Nc2c(C(=O)c3ccc(F)cc3)oc3ccccc23)n1 | 44% (active)
O=C(CN1C(=O)CC(c2ccco2)Sc2ccccc21)Nc1cccc(C(F)(F)F)c1 (stereo not drawn) | 103%
COc1ccc(S(=O)(=O)NCCc2nnc3ccc(SCC(=O)Nc4cc(C)cc(C)c4)nn23)cc1 | 63% (active)
COCCNC(=O)CCn1nc(-c2ccc(Cl)cc2)c2ccccc2c1=O | 77%
N#Cc1nc2c(nc1C#N)-c1ccccc1C2=O | 19% (active)
Cc1ccc(-c2cc(NC(=O)C(C)Oc3ccc(C)c(C)c3)on2)cc1 (stereo not drawn) | 93%
Cc1ccc(Cc2nc3ccccc3nc2SCC(=O)N2CCN(c3ccccc3F)CC2)cc1 | 49%
COc1ccc(CNC(=O)CN2CCSc3ccccc32)c(OC)c1 | 120%
Cc1ccccc1N1CCN(S(=O)(=O)c2nnc(NC(=O)c3ccccc3)s2)CC1 | 26% (active)
Cc1ccc(-c2nc3ccccn3c2Nc2ccccc2C)s1 | 21% (active)
CCN1CCN(CCCNC(=O)c2cc3c(=O)n(CC)c4ccccc4c3s2)CC1 | 97%
CCn1cc(S(=O)(=O)c2ccccc2)c(=O)c2cc(F)c(N3CCCC3)cc21 | 107%
COc1ccc(-c2nc3c(C#N)c[nH]n3c2NC2CCCC2)cc1 | 56%
CCOc1ccc(CNC(=O)c2ccccc2NC(=O)c2nsc3ccccc23)cc1 | -5% (active)

Compound | survival
CCc1ccccc1NC(=O)NC(CC)Cn1nnc2ccccc2c1=O (stereo not drawn) | 61%
CCC(=O)N1CCc2cc(S(=O)(=O)NC(CC(C)C)C(=O)Nc3ccc(CC)cc3)ccc21 (stereo not drawn) | 60% (active)
CCOC(=O)Cn1c(=O)n(CC2CCCO2)c2nc(-c3ccccc3)nc(C(N)=O)c21 (stereo not drawn) | 84%
O=C(NCCc1ccccc1)C1CCN(c2ncnc3c2nc2n3CCCCC2)CC1 | -2% (active)
CC(C)(C)OC(=O)N1CCC(c2c(C(=O)NCCN3CCc4ccccc4C3)cnn2-c2ccc(F)cc2F)CC1 | 70%
COc1ccc(-c2cc(C(F)(F)F)nc(SCC(=O)N(C)Cc3ccccc3)n2)cc1 | 44%
COc1ccc(OC)c(NC(=O)C2CCN(S(=O)(=O)c3ccc4c(c3)CCCC(=O)N4)CC2)c1 | 88%
CCOC(=O)c1cc(-c2ccc(F)cc2)n(CCC(=O)Nc2nc3cc(C)c(C)cc3s2)c1C | 85%
Cc1nc(N2CCOCC2)c2c(C(=O)N3CCN(c4cc(Cl)ccc4C)CC3)c(C)oc2n1 | 46% (active)
CSc1ncc(C(=O)NCc2ccccc2F)c(-c2ccccc2)n1 | 112%
Cc1cccc(Cn2c(CNC(=O)c3ccccc3)nc3ccccc32)c1 | 64%
COc1cc2c(C(=O)N3CCN(c4ccc(C)cc4)C(C)C3)cn(CC(C)C)c(=O)c2cc1OC (stereo not drawn) | 47%
CCOc1ccccc1NC(=O)C1CCCN1S(=O)(=O)c1ccc2nc(-c3ccccc3)[nH]c2c1 (stereo not drawn) | 50%
Cn1c(=O)c2c(-c3ccccc3Br)n(CCc3ccccc3)cc2n(C)c1=O | 45% (active)
Cc1cccc(-c2nc(CCNC(=O)c3ccc(Br)o3)cs2)c1 | 89%
Cc1c(C)n(Cc2ccccc2)c2ccc(C(=O)N3CCN(c4ccccc4F)CC3)cc12 | 80%
Cc1ccc(CNC(=O)c2ccc(-c3nc(CN4CCc5ccccc54)c(C)o3)cc2)cc1 | 84%
CCc1ccc(NC(=O)Cn2nnc(C(=O)Nc3ccc(F)cc3)c2N)cc1 | 99%
Cc1ccc(CNC(=O)C(C(C)C)N2Cc3ccccc3C2=O)cc1 (stereo not drawn) | 73%
Cc1ccc(-c2nc3cc(C(C)C)ccc3o2)cc1NC(=O)c1cccs1 | 57%
COc1ccc(CCN2C(=O)c3[nH]nc(-c4ccccc4O)c3C2c2ccc(OC)cc2)cc1 (stereo not drawn) | 29% (active)
